Data published in PubChem BioAssay.
“And” between values parts separate entries of the source, which are not always exact repeats. Equal entries are not always repeated. The source made the active and inactive calls. Unless noted, how the calls were made is not given here.

Assays:
[1] = viability loss with induced miR-34 in A549 – imaging, A549 dox-inducible miR-34, nuclei and caspase counts, primary screen (AID 1347080;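 active means compounds whose cell count with miR-34 switched on is under 0.7 times the count with it off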); details: A549 miR-34 inducible, Hoechst nuclei count, 48 h
[2] = galactose survival enhancers in mitochondrial complex I cybrids – cell-based, galactose medium, ATP luminescence, primary screen (AID 1645843;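 active means z-score of at least 1.8 in each of two replicates, scored against plate mean and spread of sample wells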;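 further: positive z means more ATP and so rescue of galactose-driven cybrid death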); details: complex I mutant cybrid cells, 72 h, stronger effect = higher value
[3] = compounds altering circadian rhythm period length – cell-based, LOPAC library, luminescence reporter (AID 2774); details: circadian reporter cells, at 7 µM, actives lie on both sides;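 further: values are relative to mean of DMSO wells on each plate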
[4] = system: Hepatitis C virus NS3 helicase; assay: blockers of NS3h binding to ssDNA – biochemical, fluorescence polarization, LOPAC1280 library, primary screen (AID 687035; in the data active means inhibition above about 37%); details: Purified HCV NS3 helicase, Cy5-dT15 ssDNA binding fluorescence polarization; stronger effect = higher value; concentration not given here
[5] = compounds altering Cy5-DNA-NS3h complex signal – biochemical, LOPAC1280, artefact control for HCV NS3 helicase inhibitor project (AID 687037); details: Cy5-DNA-NS3h complex fluorescence interference counterscreen
[6] = stronger effect = lower value, cell number ratio, induced over uninduced
[7] = measured here: relative caspase fold change +Dox/-Dox
[8] = measured here: total cells with miR-34 induction, stronger effect = lower value
[9] = measured here: total cells without miR-34 induction

With `CC1CC2C3CCC4=CC(=O)C=C[C@]4(C)[C@@]3(F)C(O)C[C@]2(C)C1C(=O)CO` (stereo partly drawn) the fold change [1, 6] was 0.805 (inactive), the fold change [1, 7] was 1.08 and the cell count [1, 8] was 6880. The cell count [1, 9] was 8550 and the z-score [2] was 1.76 (inactive).

For `N=c1ccn2c(n1)OC1[C@@H](O)[C@@H](CO)O[C@H]12` (stereo partly drawn), the period change [3] was -0.115 h (inactive), the inhibition [4] was -5% (inactive) and the fluorescence ratio (interference) [5] was 1 (inactive). For the same compound, the fold change [1, 6] was 1.14 (inactive), the fold change [1, 7] was 1.55 and the cell count [1, 8] was 1970. For the same compound, the cell count [1, 9] was 1730 and the z-score [2] was -1.23 (inactive).

For `Nc1ccn([C@@H]2O[C@H](CO)[C@@H](O)[C@@H]2O)c(=O)n1`, the period change [3] was -0.07 h (inactive), the inhibition [4] was -4% (inactive) and the fluorescence ratio (interference) [5] was 0.9 (inactive). For the same compound, the fold change [1, 6] was 0.984 (inactive), the fold change [1, 7] was 1.55 and the cell count [1, 8] was 1860. For the same compound, the cell count [1, 9] was 1890 and the z-score [2] was -0.93 (inactive).

With `CCSC(N)=Nc1ccc(C(F)(F)F)cc1` the period change [3] was 0.125 h (inactive), the fold change [1, 6] was 1.02 (inactive) and the fold change [1, 7] was 0.833. The cell count [1, 8] was 5930 and the cell count [1, 9] was 5830.

For `CN(C)C(=O)/N=N/C(=O)N(C)C`, the period change [3] was 0.015 h (inactive), the fold change [1, 6] was 1.04 (inactive) and the fold change [1, 7] was 1.27. The cell count [1, 8] was 10000, the cell count [1, 9] was 9690 and the z-score [2] was -1.03 (inactive).

In the case of `CC[C@@H]1Cc2cc(O)ccc2C2=C1c1ccc(O)cc1C[C@H]2CC`, the period change [3] was -0.02 h (inactive), the inhibition [4] was 0% (inactive) and the fluorescence ratio (interference) [5] was 1 (inactive). The fold change [1, 6] was 1.3 (inactive), the fold change [1, 7] was 0.93 and the cell count [1, 8] was 4580. For the same compound, the cell count [1, 9] was 3520 and the z-score [2] was -0.765 (inactive).

For `O=C(O)CCC/C=C\C[C@@H]1[C@@H](/C=C/[C@H](O)C2Cc3ccccc3C2)[C@@H](F)C[C@@H]1O`, the period change [3] was -0.195 h (inactive), the inhibition [4] was -2% (inactive) and the fluorescence ratio (interference) [5] was 1 (inactive). The fold change [1, 6] was 0.962 (inactive) and 0.866 (inactive), the fold change [1, 7] was 1.71 and 1.08 and the cell count [1, 8] was 9120 and 5490. The cell count [1, 9] was 9480 and 6340 and the z-score [2] was 0.805 (inactive).
